# Laboratory results published in PubChem BioAssay (NCATS).
# Records with an inconclusive call do not appear. Where a call stands in place of a potency, no number is given. The source made the active and inactive calls. Unless noted, calls follow the shape of the dose curve; as a rule, active = well fitted curve in the direction sought with a large enough effect; inconclusive = small, poorly fitted or top-dose-only effect, or another doubt; inactive = no such curve, though single readings can be large; an effect the other way counts as inactive or inconclusive.
# What was measured:
# [1] = molecular target: Cytochrome P450 3A4 (Homo sapiens) (UniProt P08684); experiment: qHTS Assay for Inhibitors and Substrates of Cytochrome P450 3A4 (AID 884); also: nearly all actives have a fitted effect of over 50% in size
# Cytochrome P450 3A4 (Homo sapiens), sequence (P08684 whole entry, looked up): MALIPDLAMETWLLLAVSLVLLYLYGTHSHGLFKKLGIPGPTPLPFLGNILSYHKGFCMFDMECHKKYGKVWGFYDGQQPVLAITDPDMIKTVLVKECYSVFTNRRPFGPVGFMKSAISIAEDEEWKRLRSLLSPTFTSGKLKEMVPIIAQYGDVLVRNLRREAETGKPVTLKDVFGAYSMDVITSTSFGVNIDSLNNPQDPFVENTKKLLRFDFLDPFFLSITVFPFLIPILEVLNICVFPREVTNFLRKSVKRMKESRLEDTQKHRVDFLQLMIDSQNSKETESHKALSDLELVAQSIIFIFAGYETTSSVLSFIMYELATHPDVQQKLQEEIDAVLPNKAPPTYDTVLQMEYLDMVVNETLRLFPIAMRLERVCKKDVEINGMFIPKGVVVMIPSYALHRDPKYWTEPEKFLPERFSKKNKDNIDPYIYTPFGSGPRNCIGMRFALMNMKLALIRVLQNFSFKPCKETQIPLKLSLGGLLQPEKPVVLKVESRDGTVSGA
# Procedure, shortened: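 20 nM human CYP3A4 with 25 uM Luciferin-PPXE (at KM) in 200 mM KPO4, preincubated 10 min with compound; NADPH regeneration started a 60 min RT reaction. Luciferin detected by luminescence, normalized to 57 uM ketoconazole as full inhibition.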
# [2] = Confirmation and Secondary Assay for Modulators of Hemoglobin Beta Chain Splicing at IVS2 654 locus (AID 910);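 also: HeLa cells stably carrying EGFP split by mutant beta-globin IVS2-654 intron; per-well total GFP intensity by laser scanning cytometry after 2-day treatment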
# Procedure, shortened: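 Readout: per-well total peak green fluorescence (488 nm ex, 500–520 nm em) from objects 5–250 µm, reflecting correct splicing of an EGFP-654 reporter. Compounds were applied for 2 days at 37 °C to overnight-plated HeLa EGFP-654 cells; controls were DMSO and 500 nM IVS2-654 PNA.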
# [3] = Confirmation and Secondary Assay for Modulators of Hemoglobin Beta Chain Splicing at IVS2 705 locus (AID 930);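 also: HeLa cells stably expressing the EGFP-705 splicing reporter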
# Procedure, shortened: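 HeLa cells stably carrying EGFP interrupted by mutant beta-globin IVS2-705 intron (CMV-driven) were seeded at 500 cells/well, treated next day with compound for 2 days at 37C; corrected splicing restores EGFP, read as total peak GFP intensity per well.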
# [4] = qHTS Assay for Lipid Storage Modulators (AID 1519; calls by dose curve); conditions: Drosophila S3 cells, BODIPY lipid droplet/cell ratio, laser cytometry, cells loaded with oleic acid; for activity change, negative = inhibition: at 57.5 µM (top of the series)
# Procedure, shortened: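 Cells seeded at 5,000 per well were treated with compounds over a concentration series and loaded with oleic acid (400 uM, as added). Lipid droplet fluorescence (488 nm excitation, 500-530 nm channel) was read by laser-scanning cytometry and normalized to 20 uM Triacsin C.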
# [5] = molecular target: ATP-dependent 6-phosphofructokinase (Trypanosoma brucei brucei) (UniProt O15648); experiment: qHTS Assay to Find Inhibitors of T. brucei phosphofructokinase: hit validation (AID 492961);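 also: luminescence reports ADP formed as PFK phosphorylates fructose-6-phosphate with ATP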
# ATP-dependent 6-phosphofructokinase (Trypanosoma brucei brucei), sequence (O15648 whole entry, looked up): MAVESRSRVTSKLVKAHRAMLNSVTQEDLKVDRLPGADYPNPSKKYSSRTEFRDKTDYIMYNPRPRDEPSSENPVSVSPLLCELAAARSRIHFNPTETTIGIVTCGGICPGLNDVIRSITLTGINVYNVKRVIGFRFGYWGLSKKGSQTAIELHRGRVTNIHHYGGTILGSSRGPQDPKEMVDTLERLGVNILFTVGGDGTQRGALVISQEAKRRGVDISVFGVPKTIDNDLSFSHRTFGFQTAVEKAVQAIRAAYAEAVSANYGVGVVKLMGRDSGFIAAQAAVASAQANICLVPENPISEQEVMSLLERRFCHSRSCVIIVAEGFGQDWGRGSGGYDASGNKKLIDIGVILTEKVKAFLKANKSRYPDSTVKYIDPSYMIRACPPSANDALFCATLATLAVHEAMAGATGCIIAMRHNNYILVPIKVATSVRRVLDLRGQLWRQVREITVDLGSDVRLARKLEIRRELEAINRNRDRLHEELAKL
# Procedure, shortened: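 ADP-Glo luminescence read-out of ADP formed by 1.25 nM PFK from 0.1 mM ATP and 0.5 mM F6P (TEA pH 8.0, 45 min, RT). Compounds titrated; activity normalized to no-enzyme and full-enzyme controls.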
# [6] = qHTS profiling for inhibitors of Plasmodium falciparum proliferation (AID 504749); also: potency is read from the fitted curve at half-maximal effect; as to all read-outs here: nearly all actives have a fitted effect of over 60% in size; conditions: P. falciparum in erythrocytes, SYBR Green DNA, 72 h; for activity, negative = inhibition: at 28.7 µM (top of the series)
# Procedure, shortened: (§1)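 Three-day growth assay of blood-stage parasites in erythrocytes (0.3% parasitemia, 2.5% hematocrit) at 37 C, 5% CO2, quantified by SYBR Green DNA staining after overnight detergent lysis.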
# CP201 = experiment: as above; conditions: P. falciparum in erythrocytes, SYBR Green DNA, 72 h; series mostly up to 12.8 µM
# Procedure, shortened: as §1
# CP211 = experiment: as above; conditions: P. falciparum in erythrocytes, SYBR Green DNA, 72 h; series mostly up to 12.8 µM
# Procedure, shortened: as §1
# CP262 = experiment: as above; conditions: P. falciparum in erythrocytes, SYBR Green DNA, 72 h; series mostly up to 12.8 µM
# Procedure, shortened: as §1
# CP266 = experiment: as above; conditions: P. falciparum in erythrocytes, SYBR Green DNA, 72 h; series mostly up to 12.8 µM
# Procedure, shortened: as §1
# CP268 = experiment: as above; conditions: P. falciparum in erythrocytes, SYBR Green DNA, 72 h; series mostly up to 12.8 µM
# Procedure, shortened: as §1
# CP305 = experiment: as above; conditions: P. falciparum in erythrocytes, SYBR Green DNA, 72 h; series mostly up to 12.8 µM
# Procedure, shortened: as §1
# CP325 = experiment: as above; conditions: P. falciparum in erythrocytes, SYBR Green DNA, 72 h; series mostly up to 12.8 µM
# Procedure, shortened: as §1
# CP329 = experiment: as above; conditions: P. falciparum in erythrocytes, SYBR Green DNA, 72 h; series mostly up to 12.8 µM
# Procedure, shortened: as §1
# FAB9 = experiment: as above; conditions: P. falciparum in erythrocytes, SYBR Green DNA, 72 h; series mostly up to 12.8 µM
# Procedure, shortened: as §1
# JCK = experiment: as above; conditions: P. falciparum in erythrocytes, SYBR Green DNA, 72 h; series mostly up to 12.8 µM
# Procedure, shortened: as §1
# PC15 = experiment: as above; conditions: P. falciparum in erythrocytes, SYBR Green DNA, 72 h; series mostly up to 12.8 µM
# Procedure, shortened: as §1
# PC49 = experiment: as above; conditions: P. falciparum in erythrocytes, SYBR Green DNA, 72 h; series mostly up to 12.8 µM
# Procedure, shortened: as §1
# [7] = molecular target: Ubiquitin carboxyl-terminal hydrolase 1 (Homo sapiens) (UniProt O94782); experiment: Inhibitors of USP1/UAF1: Pilot qHTS (AID 504865);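 also: rhodamine fluorescence freed from ubiquitin-rhodamine substrate followed over time; top concentration of the series differs between compounds; nearly all actives have a fitted effect of over 35% in size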
# Ubiquitin carboxyl-terminal hydrolase 1 (Homo sapiens), sequence (O94782 whole entry, looked up): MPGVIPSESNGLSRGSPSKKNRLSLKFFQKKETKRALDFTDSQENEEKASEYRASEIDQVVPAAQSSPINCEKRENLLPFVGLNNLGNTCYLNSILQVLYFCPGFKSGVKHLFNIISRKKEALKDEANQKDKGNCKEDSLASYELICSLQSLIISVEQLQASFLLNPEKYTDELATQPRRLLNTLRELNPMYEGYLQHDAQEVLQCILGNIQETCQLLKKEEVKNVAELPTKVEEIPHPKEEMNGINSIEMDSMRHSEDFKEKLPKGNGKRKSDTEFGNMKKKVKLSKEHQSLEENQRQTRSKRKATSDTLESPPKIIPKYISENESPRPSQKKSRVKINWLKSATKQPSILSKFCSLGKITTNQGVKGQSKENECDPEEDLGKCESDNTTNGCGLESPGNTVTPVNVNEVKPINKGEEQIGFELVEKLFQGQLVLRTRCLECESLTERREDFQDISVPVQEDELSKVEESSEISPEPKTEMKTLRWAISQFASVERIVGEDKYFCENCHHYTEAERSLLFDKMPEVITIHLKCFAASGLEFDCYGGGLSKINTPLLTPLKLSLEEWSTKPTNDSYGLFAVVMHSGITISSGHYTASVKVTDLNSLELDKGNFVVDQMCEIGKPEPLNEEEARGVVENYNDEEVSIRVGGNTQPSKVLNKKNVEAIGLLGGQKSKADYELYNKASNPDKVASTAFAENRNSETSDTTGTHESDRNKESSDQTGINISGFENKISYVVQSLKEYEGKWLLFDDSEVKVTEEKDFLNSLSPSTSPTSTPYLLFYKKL
# Procedure, shortened: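 Enzyme-free wells gave the negative control, while test wells held 1nM USP1/UAF1 preincubated with compound for 15 min at room temperature. Ub-Rho at 150nM final started the reaction, and fluorescence at 480/540 nm was recorded kinetically.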
# [8] = molecular target: Cytochrome P450 3A4 (Homo sapiens) (UniProt P08684); experiment: qHTS Assay for Activators of Cytochrome P450 3A4 (AID 885); also: nearly all actives have a fitted effect of over 65% in size
# Procedure, shortened: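 Signal was normalized against complete inhibition by 57 uM ketoconazole. The reaction used 20nM CYP3A4 with 25uM Luciferin-PPXE, 10-min compound preincubation and a 60-min NADPH-supported step at RT.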
# [9] = measured here: cell count channel max response
# [10] = measured here: lipid channel max response
smiles,measurement,setting,value
CC(C)Oc1ccc2c(=O)cc(-c3ccccc3)oc2c1,Potency,[1],inactive
same,Potency,[2],inactive
same,Potency,[3],inactive
same,"activity change, negative = inhibition",[4],14.1% (inactive)
same,max response,[4]; [9],14.7%
same,max response,[4]; [10],29.4%
same,outcome,[5],inactive
same,"activity, negative = inhibition",[6]; parasite line A,-21.9% (inactive)
same,Potency,CP201,inactive
same,Potency,CP211,inactive
same,Potency,CP262,inactive
same,Potency,CP266,inactive
same,Potency,CP268,inactive
same,Potency,CP305,inactive
same,Potency,CP325,inactive
same,Potency,CP329,inactive
same,Potency,FAB9,inactive
same,Potency,JCK,inactive
same,Potency,PC15,inactive
same,Potency,PC49,inactive
N[C@@H]1C(O)OC(CO)C(O)C1O (stereo partly specified),Potency,[1],inactive
same,Potency,[2],inactive
same,Potency,[3],inactive
same,"activity change, negative = inhibition",[4],5.31% (inactive)
same,max response,[4]; [9],7.77%
same,max response,[4]; [10],20.8%
same,outcome,[5],inactive
same,Potency,[7],inactive
same,"activity, negative = inhibition",[6]; parasite line A,3.86% (inactive)
same,Potency,CP201,inactive
same,Potency,CP211,inactive
same,Potency,CP266,inactive
same,Potency,CP268,inactive
same,Potency,CP305,inactive
same,Potency,CP325,inactive
same,Potency,CP329,inactive
same,Potency,FAB9,inactive
same,Potency,JCK,inactive
same,Potency,PC15,inactive
same,Potency,PC49,inactive
CCC1OC(=O)CC(O)C(C)[C@@H](O[C@@H]2OC(C)[C@H](O[C@@H]3C[C@@](C)(O)C(O)C(C)O3)C(N(C)C)C2O)[C@H](CC=O)CC(C)C(=O)/C=C/C(C)=C/[C@@H]1COC1OC(C)C(O)C(OC)[C@@H]1OC (stereo partly specified),Potency,[1],inactive
same,Potency,[2],inactive
same,Potency,[3],inactive
same,"activity change, negative = inhibition",[4],0.0526% (inactive)
same,max response,[4]; [9],-1.62%
same,max response,[4]; [10],4.9%
same,outcome,[5],inactive
same,Potency,[7],inactive
same,Potency,FAB9,inactive
same,Potency,JCK,inactive
same,Potency,PC15,inactive
same,Potency,PC49,inactive
CCC(C)C(=O)OC1CC(O)C=C2C=CC(C)C(CCC(O)CC(O)CC(=O)O)C21 (stereo unspecified),Potency,[1],inactive
same,Potency,[2],inactive
same,Potency,[3],inactive
same,"activity change, negative = inhibition",[4],5.21% (inactive)
same,max response,[4]; [9],11.3%
same,max response,[4]; [10],17.6%
same,Potency,[7],inactive
same,"activity, negative = inhibition",[6]; parasite line A,-1.64% (inactive)
same,"activity, negative = inhibition",[6]; parasite line B,-21.8% (inactive)
same,Potency,CP201,inactive
same,Potency,CP211,inactive
same,Potency,CP262,inactive
same,Potency,CP266,inactive
same,Potency,CP268,inactive
same,Potency,CP305,inactive
same,Potency,CP325,inactive
same,Potency,CP329,inactive
same,Potency,FAB9,inactive
same,Potency,JCK,inactive
same,Potency,PC15,inactive
same,Potency,PC49,inactive
COC(=O)CCCC[C@@H]1SC[C@@H]2NC(=O)N[C@@H]21,"activity change, negative = inhibition",[4],0.0624% (inactive)
same,max response,[4]; [9],-0.817%
same,max response,[4]; [10],0.263%
same,Potency,[7],inactive
N[C@H](Cc1ccc(O)cc1)C(=O)O,"activity change, negative = inhibition",[4],2.68% (inactive)
same,max response,[4]; [9],-25.6%
same,max response,[4]; [10],-23%
same,Potency,[7],inactive
CC[C@@]12CCCN3CCc4c(n(c5ccccc45)[C@](O)(C(=O)OC)C1)C32 (stereo partly specified),Potency,[3],inactive
same,"activity change, negative = inhibition",[4],6.08% (inactive)
same,max response,[4]; [9],25.6%
same,max response,[4]; [10],38.6%
same,outcome,[5],inactive
same,Potency,[7],inactive
same,"activity, negative = inhibition",[6]; parasite line A,4.65% (inactive)
same,"activity, negative = inhibition",[6]; parasite line B,-5.85% (inactive)
same,Potency,CP201,inactive
same,Potency,CP211,inactive
same,Potency,CP262,inactive
same,Potency,CP266,inactive
same,Potency,CP268,inactive
same,Potency,CP305,inactive
same,Potency,CP325,inactive
same,Potency,CP329,inactive
same,Potency,FAB9,inactive
same,Potency,JCK,inactive
same,Potency,PC15,inactive
same,Potency,PC49,inactive
COC(=O)[C@H]1[C@@H]2C[C@@H]3c4[nH]c5ccccc5c4CCN3C[C@H]2CC[C@H]1O,"activity change, negative = inhibition",[4],4.52% (inactive)
same,max response,[4]; [9],12.3%
same,max response,[4]; [10],17.8%
same,Potency,[7],inactive
COC1CC(O[C@H]2/C(C)=C/CC3CC(C[C@]4(CCC(C)C(C5CCCCC5)O4)O3)OC(=O)[C@H]3C=C(C)/C(=N/O)C4OC/C(=C\C=C\[C@@H]2C)[C@@]43O)OC(C)C1O (stereo partly specified),Potency,[1],inactive
same,Potency,[3],inactive
same,"activity change, negative = inhibition",[4],-12.3% (inactive)
same,max response,[4]; [9],13.8%
same,max response,[4]; [10],-0.335%
same,outcome,[5],inactive
same,Potency,CP201,inactive
same,Potency,CP211,inactive
same,Potency,CP262,inactive
same,Potency,CP266,inactive
same,Potency,CP268,inactive
same,Potency,CP305,inactive
same,Potency,CP325,inactive
same,Potency,CP329,inactive
same,Potency,PC15,inactive
OCC1OC(Oc2cccc3cccnc23)C(O)C(O)C1O (stereo unspecified),Potency,[1],inactive
same,"activity change, negative = inhibition",[4],-4.73% (inactive)
same,max response,[4]; [9],-12.4%
same,max response,[4]; [10],-14.1%
same,Potency,[7],inactive
CC(=O)[C@]1(O)CCC2C3C=C(Cl)C4=CC(=O)C5CC5[C@@]4(C)C3CC[C@]21C (stereo partly specified),Potency,[2],inactive
same,Potency,[3],inactive
same,"activity change, negative = inhibition",[4],8.7% (inactive)
same,max response,[4]; [9],4.22%
same,max response,[4]; [10],14.3%
same,outcome,[5],inactive
same,"activity, negative = inhibition",[6]; parasite line A,6.27% (inactive)
same,"activity, negative = inhibition",[6]; parasite line B,5.21% (inactive)
same,Potency,CP201,inactive
same,Potency,CP211,inactive
same,Potency,CP262,inactive
same,Potency,CP266,inactive
same,Potency,CP268,inactive
same,Potency,CP305,inactive
same,Potency,CP325,inactive
same,Potency,CP329,inactive
same,Potency,FAB9,inactive
same,Potency,JCK,inactive
same,Potency,PC15,inactive
same,Potency,PC49,inactive
COc1ccc(-c2cc(=O)c3c(O)cc(O[C@H]4OC(COC5OC(C)C(O)C(O)[C@H]5O)C(O)C(O)C4O)cc3o2)cc1O (stereo partly specified),Potency,[3],inactive
same,"activity change, negative = inhibition",[4],5.51% (inactive)
same,max response,[4]; [9],6.56%
same,max response,[4]; [10],15.8%
same,"activity, negative = inhibition",[6]; parasite line A,15% (inactive)
same,"activity, negative = inhibition",[6]; parasite line B,23.4% (inactive)
same,Potency,CP201,inactive
same,Potency,CP211,inactive
same,Potency,CP262,inactive
same,Potency,CP266,inactive
same,Potency,CP268,inactive
same,Potency,CP305,inactive
same,Potency,CP325,inactive
same,Potency,CP329,inactive
same,Potency,FAB9,inactive
same,Potency,JCK,inactive
same,Potency,PC15,inactive
same,Potency,PC49,inactive
O=C(O)C1=C[C@@H](O)[C@@H](O)[C@H](O)C1,"activity change, negative = inhibition",[4],5.96% (inactive)
same,max response,[4]; [9],13.7%
same,max response,[4]; [10],21.4%
same,Potency,[7],inactive
CC(=O)O[C@@]1(C(C)=O)CCC2C3CC(C)C4=CC(=O)CC[C@@]4(C)C3CC[C@]21C (stereo partly specified),Potency,[8],inactive
same,Potency,[2],inactive
same,Potency,[3],inactive
same,"activity change, negative = inhibition",[4],-11.6% (inactive)
same,max response,[4]; [9],4.77%
same,max response,[4]; [10],-5.62%
same,outcome,[5],inactive
same,Potency,[6]; parasite line B,12.6 µM (active)
same,Potency,CP201,inactive
same,Potency,CP211,inactive
same,Potency,CP262,inactive
same,Potency,CP266,inactive
same,Potency,CP268,inactive
same,Potency,CP305,inactive
same,Potency,CP325,inactive
same,Potency,CP329,inactive
same,Potency,FAB9,inactive
same,Potency,JCK,inactive
same,Potency,PC49,inactive
